HT1080-NT tox – kills 2HG-producing HT-1080-NT fibrosarcoma cells. HT-1080-NT fibrosarcoma viability, CellTiter-Glo ATP luminescence, 48 h. Potency, µM (series often up to 46.1 µM), without a hit: top-dose activity, negative = less viability, most hits filed as cytotoxic. actives 1.6% (n = 360,000). AID 686970;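 note: NT is the 2HG producing partner of a matched IDH1 knockdown line; potency is the fitted concentration of half-maximal effect; 0% = DMSO-treated cells and -100% = media-only wells without cells; nearly all actives have a fitted effect of over 55% in size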
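HT-1080-NT fibrosarcoma cells (2HG-overproducing), 750 cells/well in RPMI with 5% FBS, dosed after 2 h and incubated 48 h at 37C. CellTiter-Glo luminescence normalized to DMSO and no-cell wells; concentration-response curves fitted and classed.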
HT1080 IDH1KD tx – kills HT-1080 cells with IDH1 knockdown; HT-1080 IDH1 knockdown viability, ATP luminescence, 48 h; Potency, µM (doses to about 46.1 µM), for the others: top-dose activity, negative = toxicity, usual class: cytotoxic; actives 2% (n = 360,000);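 note: potency is the fitted concentration of half-maximal effect; 0% = DMSO wells and -100% = cell-free medium wells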
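Using the IDH1-knockdown HT-1080 line run in the same batch and compound series as the NT line, viability after 48 h at 37 °C was determined by CellTiter-Glo luminescence and expressed as % activity.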
TDP1 cell CPT – DT40-hTDP1 cell growth loss with CPT; Potency, µM (doses to about 46.2 µM), for the others: at the top dose activity change, negative = growth inhibition, hits mostly inhibitors; chicken DT40 Tdp1-/-;hTDP1 cells + 20 nM CPT, ATP luminescence, 48 h; actives 12% (n = 420,000); AID 686979; note: potency is the fitted concentration of half-maximal effect; nearly all actives have a fitted effect of over 55% in size
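Chicken DT40 Tdp1-/- cells stably complemented with human TDP1 were seeded at 400 cells/well in medium containing 20 nM camptothecin, exposed to pin-transferred compounds, and grown at 37 °C for at least 48 hr. Viability was read as ATP luminescence.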
IL-1B inflam inh – inhibitors of inflammasome signaling (IL-1 beta secretion); THP-1 LPS/ATP IL-1B secretion, AlphaLISA, 16 h; active compounds read low; activity change, % at 57.5 µM; actives 4.7% (n = 360,000); in the data active = activity change below about -50%; inconclusive = mostly about -30% to -49%
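THP-1 cells pretreated 1 hr with compounds (up to 57.5 uM final), then stimulated with LPS (250 ng/mL final) plus ATP (1.25 mM final); secreted IL-1B measured by AlphaLISA after 16 hr, decreased signal indicating inhibition.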
TDP1 cell noCPT – qHTS for Inhibitors of human tyrosyl-DNA phosphodiesterase 1 (TDP1): qHTS in cells in absence of CPT. DT40 Tdp1-/- hTDP1 cells, no CPT, ATP luminescence, 48 h. Potency, µM (titrated, usually from 46.2 µM), for inactives: at the highest dose activity change, negative = growth inhibition, usual class: inhibitors. actives 15% (n = 420,000); note: potency is the fitted concentration of half-maximal effect; nearly all actives have a fitted effect of over 55% in size
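Seeded 400 DT40-hTDP1 cells/well (vehicle DMSO, no 20 nM CPT); pinned compounds; ≥48 hr at 37 °C; CellTiter-Glo luminescence as viability measure.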
Numbers without * were called inactive; i = inactive; ? = inconclusive; / = no result given; [ ] = remark or other dose. Compounds with a hit are over-represented: about 19% of the library has one in this group of screens. Unless noted, calls come from the whole dose curve; as a rule, active = well fitted curve in the direction sought with a large enough effect; inconclusive = small, poorly fitted or top-dose-only effect, or another doubt; inactive = no such curve, though single readings can be large; an effect the other way counts as inactive or inconclusive. Unless noted, % is set by controls: 0 for no effect and ±100 for the full control effect.

SMILES | HT1080-NT tox | HT1080 IDH1KD tx | TDP1 cell CPT | IL-1B inflam inh | TDP1 cell noCPT
CCN(CC)C(=O)C1CCCN(c2ncnc3c2cnn3-c2cccc(C)c2)C1 (configuration not stated) | -26% | -13% | ? | -56* | 16µM*
Cn1nc(C(C)(C)C)c([N+](=O)[O-])c1C(=O)Nc1ccc(Br)cc1 | ? | -26% | ? | -29 | 23µM*
COc1ccc(-c2nnc(SCc3ccccc3F)o2)cc1 | 18% | 17% | -1% | -7 | -25%
C=CCN1C(=S)CC(c2ccccc2)=Nc2ccccc21 | 0% | -5% | -6% | 21 | 4%
CC1(C)CC2CC(C)(CN2C(=O)c2ccccc2)C1 (configuration not stated) | 2% | 1% | 16µM* | 25 | -23%
Cc1ccc(OCC(O)CN2CCc3ccccc3C2)c(C)c1 (configuration not stated) | -10% | -7% | 26µM* | -1 | ?
Cc1cccnc1-c1cccc2c1OC(CNC(=O)/C=C/c1cccs1)C2 (configuration not stated) | / | / | 18%[9.04 µM] | / | ?
O=C(CS(=O)(=O)c1cccc2nsnc12)N1CCN(c2ccccc2F)CC1 | / | / | -17% | / | -21%
CCn1c(C)c(C)c2cc(C(=O)NCCc3ccco3)ccc21 | 4% | 0% | -13% | ? | -2%
O=C1Nc2ccccc2Oc2cc([N+](=O)[O-])cc(Oc3ccccc3)c21 | -1% | -12% | ? | 8 | ?
Cc1cc(C)c2c(N)c(C(=O)Nc3ccccc3Cl)sc2n1 | ? | ? | ? | 35 | ?
COc1ccc(/C=C/C(=O)c2cc(Br)ccc2O)cc1OC | -4% | -9% | -26% | -17 | -29%
COc1ccc(C(CNC(=O)COc2ccc(C)c(C)c2)N2CCCCC2)cc1 (configuration not stated) | -13% | -1% | 23µM* | 4 | ?
COc1cnc(-c2ccccn2)nc1NC(C)C | ? | ? | 0.13µM* | 104 | 0.046µM*
Cc1nccc(-c2cccc(NC(=O)Nc3ccc(Cl)cc3)c2)n1 | -11% | -12% | -16% | -22 | ?
Cc1nn(C)c2c1c(C(F)(F)F)cc(=O)n2C(C)C(=O)NCCC(C)C (configuration not stated) | / | / | 16µM* | / | ?
CO/N=C(\C(=O)N[C@@H]1C(=O)N2C(C(=O)O)=C(CSc3nnnn3C)CS[C@H]12)c1csc(N)n1 | / | / | -1% | / | -24%
CCCCn1nnnc1C(c1ccccc1)N1CCN(c2ncccn2)CC1 (configuration not stated) | 4% | 1% | ? | -19 | 21µM*
Cc1ccc(S(=O)(=O)n2[nH]c(=O)cc2N)cc1 | -5% | ? | -5% | 24 | -19%
COc1ccc(OC)c(NCc2cccn2-c2nnc(N3CCC(C)CC3)s2)c1 | / | / | 2.9µM* | / | 2.6µM*
COc1ccc(-n2cc(CNCC3CCOCC3)c(-c3cccc(F)c3)n2)cc1 | ? | -28% | ? | -56* | 16µM*
Cc1cc2nc(C(C)(C)C)c(Cc3ccccc3C(F)(F)F)n2c(C)c1Br | ? | ? | ? | 47 | ?
COc1ccc(C(=O)NNC(=O)c2cccc(F)c2)cc1 | 23% | 26% | 10% | 0 | -2%
CCCOc1ccc2oc(=O)c3c(c2c1)CCCN3C(=O)CN1CCCC(C(=O)OCC)C1 (configuration not stated) | -4% | -7% | ? | 10 | 23µM*
CNc1nc(N)c([N+](=O)[O-])c(Nc2ccccc2OC)n1 | -12% | -23% | ? | -4 | 21µM*
CN(C)CCCN(C(=O)c1ccco1)c1nc2c(F)cccc2s1 | -30% | ? | ? | -15 | ?
COc1ccc(Cl)cc1NC(=O)Nc1cccc([N+](=O)[O-])c1C | -7% | -9% | ? | -6 | 23µM*
COC(=O)c1cc(S(=O)(=O)N2CCN(c3ccccc3)CC2)c[nH]1 | -12% | -8% | -28% | -14 | ?
Cc1ccc(-n2c(C)cc(C(=O)Cn3nc(C(=O)O)c4ccccc4c3=O)c2C)cc1 | -26% | ? | ? | 2 | ?
